The values below come from ChEMBL document CHEMBL3433997, “St. Jude Leishmania screening dataset” (2016).

Assay type in all cases: functional
The target in assay [1] is Solute carrier family 2, facilitated glucose transporter member 1 (Homo sapiens) (UniProt P11166). Description: ST_JUDE_LEISH: Cytotoxicity at 2uM final concentration against transgenic Leishmania Mexicana promastigotes LmGLUT1 that are glucose transport deficient and complemented with the human glucose transporter GLUT1. Activity is measured by DNA content using SYBR green in vitro.
Sequence of Solute carrier family 2, facilitated glucose transporter member 1 (Homo sapiens) (P11166 whole entry): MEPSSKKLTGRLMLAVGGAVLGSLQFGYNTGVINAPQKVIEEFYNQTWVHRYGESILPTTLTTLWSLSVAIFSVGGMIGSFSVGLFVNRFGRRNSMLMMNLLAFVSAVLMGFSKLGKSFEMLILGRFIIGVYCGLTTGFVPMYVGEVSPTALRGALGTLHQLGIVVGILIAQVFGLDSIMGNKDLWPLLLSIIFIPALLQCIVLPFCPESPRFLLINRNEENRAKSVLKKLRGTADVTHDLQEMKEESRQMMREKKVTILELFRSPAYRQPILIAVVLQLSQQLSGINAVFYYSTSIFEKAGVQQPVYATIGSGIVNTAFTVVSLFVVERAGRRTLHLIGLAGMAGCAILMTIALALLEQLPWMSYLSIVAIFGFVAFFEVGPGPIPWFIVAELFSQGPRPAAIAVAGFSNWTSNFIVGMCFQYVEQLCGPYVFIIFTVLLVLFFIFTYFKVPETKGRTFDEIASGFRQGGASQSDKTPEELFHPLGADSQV

In assay [2] the target is Hexose transporter 1 (Plasmodium falciparum) (UniProt O97467). Description: ST_JUDE_LEISH: Cytotoxicity at 2uM final concentration against transgenic Leishmania Mexicana promastigotes LmPfHT that are glucose transport deficient and complemented with the Plasmodium falciparum hexose transporter. Activity is measured by DNA content using SYBR green in vitro.
The target of assay [3] is Glucose transporter (Leishmania mexicana) (UniProt O61059). Nature of the assay: ST_JUDE_LEISH: Cytotoxicity at 2uM final concentration against transgenic Leishmania Mexicana promastigotes LmGT2 that are glucose transport deficient and complemented with the L. Mexicana glucose transporter 2. Activity is measured by DNA content using SYBR green in vitro.

On to `CC(Nc1ccc2c(c1)CCC2)C(=O)Nc1cc(C(F)(F)F)ccc1N1CCOCC1` (centres undefined), for which the figures for the inhibition in assay [1], in assay [2] and in assay [3] were 14.7%, 16.9% and 11.1%, respectively.
Taken in the same sequence, the figures for `CN(CCCCCN1CCC(NC(=O)Nc2ccc(Oc3ccccc3)cc2)C1)C(=O)/C=C/c1ccc(Cl)c(Cl)c1` (centres undefined) were 0%, 6.7% and -1.12%.
In the same order, the values of `COc1ccccc1CNC(=O)c1cc(Br)cc(N2CCN(c3ccncc3)CC2)c1` are 1.71%, 2.47% and 0.83%.
`NC(=O)c1ccc(C(=O)Nc2cccc(-c3csc(-c4nc5ccccc5[nH]4)c3)c2)cc1`: the inhibition in assay [1] was 9.88%; in assay [2] it was 8.58%; in assay [3] it was 8.06%.
Taken in the same sequence, the figures for `COc1cccc(Nc2nccc(NCC(O)c3cccc(C(F)(F)F)c3)n2)c1` (centres undefined) were 4.86%, 5.48% and 1.78%.
For the compound `COc1ccc(NC(=O)Nc2cc(C)nc3cccnc23)cc1Cn1ccnc1`, the inhibition was 1.73% in assay [1], 1.25% in assay [2] and 0.47% in assay [3].
In the same order, the values of `COc1cc(O)c2c(=O)c(OC)c(-c3cccc(Cl)c3OC3O[C@H](CO)[C@@H](O)[C@H](O)[C@H]3O)oc2c1OC` (some centres undefined) are 5.21%, 4.48% and 4.54%.
In the same order, the values of `CCOc1ccc2[nH]c(C)cc(=NN=Cc3ccccc3)c2c1` are 3.33%, 2.11% and 2.8%.
`CN(C(=O)Cc1ccc(Cl)c(Cl)c1)C1CCN(CCCCCNC(=O)/C=C/c2ccc(Cl)c(Cl)c2)CC1`: the inhibition stood at 4.46% in assay [1], 3.72% in assay [2] and 3.27% in assay [3].
In the case of `CN1CCN(Cc2cccc(-c3ccc4c(Nc5cc(O)c(Cl)cc5F)ccnc4c3)c2)CC1`, the inhibition in assay [1] amounted to 2.16%; in assay [2], 6.74%; in assay [3], 13%.
Consider `Cc1nc(C)c(-c2ccc(C(=O)c3ccccc3)cc2)c(O)c1Br`, for which the inhibition in assay [1] turned out to be 5.44%; in assay [2] it was 5.49%; in assay [3], 5.35%.
Taken in the same sequence, the figures for `Cn1nc(-c2cccc(CNCCc3cccs3)c2)c2cnc(NC3CCCC3)nc21` were 5.58%, 5.16% and 5.1%.
In the same order, the values of `C=CC(=O)Nc1ccc(Cl)cc1C(O)c1ccccc1` (centres undefined) are 2.6%, 2.07% and 2.36%.
In the same order, the values of `CSc1ccc2ccccc2c1CNCCCCCCNCc1c(SC)ccc2ccccc12` are 1.24%, 0.13% and 1.41%.
As to `CN(C)CCOc1cc(O)c2c(c1)OC(C)(C)C=C2c1cccs1`, the inhibition in assay [1] is -0.97%; in assay [2] it was -1.11%; in assay [3], -0.34%.
On to `COc1ccc(CCNCCCCCNCCCc2ccc(Cl)cc2)cc1OC`, for which the inhibition is -1.33% in assay [1], -1.18% in assay [2] and 0.25% in assay [3].
Taken in the same sequence, the figures for `Cc1cc(C(=O)Nc2ccc3c(c2)CCN3C2CCN(Cc3cccc4cc[nH]c34)C2)no1` (centres undefined) were 2.23%, 1.71% and 3.09%.
Consider `COc1ccc(CN2CCC(CNC(C)c3cccc4ccccc34)CC2)cc1` (centres undefined), for which the inhibition is 7.32% in assay [1], 12.7% in assay [2] and 5.96% in assay [3].
As to `COc1ccc(NC(=O)[C@H](Cc2ccccc2)Nc2cc(C)nc(NCCOc3ccccc3)n2)cc1`, the figures for the inhibition in assay [1], in assay [2] and in assay [3] were 4.06%, 2.78% and 2.55%, respectively.
For the compound `CCc1ccc(NC(=O)c2cccc(CN3CCCN(CC4CCCCC4)CC3)c2)cc1`, the inhibition in assay [1] is 1.02%; in assay [2], 1.36%; in assay [3], -2.12%.
Taken in the same sequence, the figures for `Cc1c[nH]c2ccc(/C=C/C(=O)NC3CCC(CCN4CCc5ccc(C#N)cc5CC4)CC3)cc12` (centres undefined) were 5.06%, 5.55% and 0.32%.
With `COc1cc(NC(=O)N2CCOC(CCN3CCC4(CCc5ccccc54)CC3)(c3ccc(Cl)c(Cl)c3)C2)cc(OC)c1OC` (centres undefined), the values for the inhibition in assay [1], in assay [2] and in assay [3] were 18.1%, 15.1% and 14.1%, respectively.
In the same order, the values of `Cc1cc(N[C@@H](Cc2ccccc2)C(=O)Nc2ccccc2)nc(Nc2ccccc2)n1` are 5.97%, 5.91% and -0.05%.
In the same order, the values of `O=C(Nc1cccc(C(F)(F)F)c1)c1ccc(S(=O)(=O)NC2CCN(CC3CCCCC3)C2)cc1` (centres undefined) are 3.79%, 3.31% and 4.54%.
Take `Cc1cccc2nc(-c3cccc(-c4cccc(NC(=O)Nc5ccc(Cl)cc5)c4)c3)[nH]c12`: the inhibition in assay [1] is -3.06%; in assay [2], -0.68%; in assay [3], -1.91%.
Taken in the same sequence, the figures for `COc1ccc(NC(=O)NC2CCN(c3ccnc4cc(Cl)ccc34)CC2)cc1` were 3.93%, 1.61% and 0.02%.
In the case of `CC(=O)c1c(C)[nH]c(C(=O)Nc2ccc(-c3nc4ccc(C)cc4s3)cc2)c1C`, the inhibition in assay [1] was -0.62%; in assay [2], -4.21%; in assay [3], 2.35%.
In the same order, the values of `COc1ccc(C2CC(c3cccs3)=NN2C(=O)CNc2ccccc2F)cc1OC` (centres undefined) are 2.69%, 1.72% and 2.76%.
Consider `O=C(COC(=O)c1cccc(S(=O)(=O)N2CCc3ccccc32)c1)NNC(=O)c1cccs1`, for which the inhibition in assay [1] came to 4.4%; in assay [2], 4.13%; in assay [3], 2.91%.
Consider `COc1ccc(OCCCCON2C(=N)N=C(N)NC2(C)C)cc1`, for which the inhibition in assay [1] turned out to be 3.18%; in assay [2], 1.29%; in assay [3] it was 2.18%.
In the same order, the values of `CC1(C)CCC(=Cc2ccc(Cl)cc2)CC1(O)Cn1ccnc1` (centres undefined) are 11.7%, 6.85% and 3.82%.
In the case of `N=c1n(Cc2ccccc2)c2ccccc2n1CC(O)c1ccc(Cl)cc1` (centres undefined), the inhibition worked out at 1.36% in assay [1], 2.09% in assay [2] and 1.14% in assay [3].
In the same order, the values of `O=c1cnc2ccc(F)cc2n1CCN1CCC(NCc2cc(-c3ccccc3)cs2)CC1` are 28.4%, 32.4% and 48.5%.

A word on the inhibition: it is the drop in the measured response relative to a control, in per cent.
